# Measured values published in PubChem BioAssay AID425 (Sanford-Burnham Center for Chemical Genomics, 2006).
# Where “and” joins values, the source holds several entries; their conditions need not be identical. Equal values may be shown once. Screen size: about 110,000 compounds; about 190 (0.17%) were called active. Rule as the data show it: active = inhibition above about 50%; inactive = the rest. The sample as a whole holds a higher share of actives than the screen did. Measured potencies and affinities stand elsewhere. Some structures have more than one record in an assay (separate samples or runs), and their calls can disagree.
# Biological target: Dual specificity protein phosphatase 6 (Rattus norvegicus) (UniProt Q64346)
# Test: inhibition of rat DUSP6 enzyme activity – biochemical, in vitro, primary screen (AID 425);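 also: plate controls were vehicle for no effect and reference inhibitor for full effect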
# Details: recombinant MKP-3 phosphatase activity, fluorescence; at 20 µM; stronger effect = higher value
# Sequence of Dual specificity protein phosphatase 6 (Rattus norvegicus) (Q64346 whole entry, looked up): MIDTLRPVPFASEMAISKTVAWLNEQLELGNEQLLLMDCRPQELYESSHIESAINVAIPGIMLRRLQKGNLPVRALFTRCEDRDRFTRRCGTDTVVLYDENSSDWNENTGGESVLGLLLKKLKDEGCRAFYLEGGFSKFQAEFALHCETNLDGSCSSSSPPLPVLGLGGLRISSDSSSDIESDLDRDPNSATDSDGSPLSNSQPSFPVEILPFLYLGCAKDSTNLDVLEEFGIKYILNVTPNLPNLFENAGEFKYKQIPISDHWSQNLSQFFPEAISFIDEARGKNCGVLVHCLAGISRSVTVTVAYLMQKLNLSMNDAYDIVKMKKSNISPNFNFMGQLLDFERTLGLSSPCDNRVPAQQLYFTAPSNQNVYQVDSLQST
row,SMILES,inhibition
1,CN(C)c1ccc(C=Nc2ccc(N(C)C)cc2)cc1,-3.9% (inactive)
2,NC(=O)c1cc(-c2ccccc2)sc1N,3.8% (inactive)
3,O=C(CCNS(=O)(=O)c1ccccc1[N+](=O)[O-])Nc1ccc(I)cc1,2% (inactive)
4,Cc1ccccc1C=Nc1ccc(O)cc1,112% (active)
5,O=C(O)c1ccc(NC(=O)c2cc3cc(Br)ccc3oc2=O)cc1,3.5% (inactive)
6,CN=CC1=C(O)c2ccccc2C1=O,-0.6% (inactive)
7,CCOc1ccc(NC(=O)c2cccc(F)c2)cc1,4.1% (inactive)
8,Cc1[nH]n2c(=O)cc(C(C)C)nc2c1-c1ccccc1,-5.8% (inactive)
9,O=C1NN(c2ccccc2)C(=O)/C1=C/c1ccc(-c2ccccc2[N+](=O)[O-])o1,16% (inactive)
10,O=C(NCCNc1ccc(Cl)cc1[N+](=O)[O-])c1ccccc1Cl,1.9% (inactive)
11,O=C(c1ccccc1)c1ccc(N=Cc2ccc([N+](=O)[O-])s2)cc1,62.2% (active)
12,Cc1c(C#N)c2nc3ccccc3n2c(=O)/c1=C\c1c(O)n(-c2ccc(Br)cc2)[nH]c1=O,2.8% (inactive)
13,COc1cc(/C=C2/SC(=S)N(CC(=O)Nc3cccc(C(=O)O)c3)C2=O)cc(OC)c1OC,1.9% (inactive)
14,Cc1cc(=O)n2[nH]c(C)c(-c3ccc(Cl)cc3)c2n1,-8.5% (inactive)
15,Cc1ccc(S(=O)(=O)N(C)CCCC(=O)N2CCN(C=O)CC2)cc1,-5.2% (inactive)
16,COc1cc(/C=N/Nc2nncc(=O)[nH]2)ccc1O,-0.1% (inactive)
17,CN(C)CCC(=O)c1ccc(O)cc1,3.3% (inactive)
18,O=C1N=c2ccccc2=C1c1sc(=O)n(-c2ccc(O)cc2)c1O,0.6% (inactive)
19,O=C1C(=O)c2ccccc2C(O)=C1[N+](=O)[O-],106% (active)
20,NC(=O)C1(N2CCCCC2)CCN(CC(=O)Nc2ccc(Oc3ccccc3)cc2)CC1,-17% (inactive)
21,Cc1ccc(-n2[nH]c(=O)c(/C=c3/c(C)c(C#N)c4nc5ccccc5n4c3=O)c2O)cc1C,66.8% (active)

row,SMILES,inhibition
1,COC(=O)c1ccc(Nc2ncnc3c2cnn3-c2cccc(C)c2)cc1,-5% (inactive)
2,CN(C)S(=O)(=O)c1cc(C(=O)NCC2CCCO2)c(Cl)cc1Cl (stereo unspecified),-1.6% (inactive)
3,COC(=O)c1c(NC(=O)c2c(C)noc2C)sc2c1CCCCCC2,-8.3% (inactive)
4,CSc1nc(NCCOCCO)c2sc3nc(-c4ccco4)c4c(c3c2n1)CCC4,-0.3% (inactive)
5,O=C(NC(Nc1ccc([N+](=O)[O-])cc1)C(Cl)(Cl)Cl)c1cccc(I)c1 (stereo unspecified),1.1% (inactive)
6,CN1CCN(/N=C/c2ccc([N+](=O)[O-])s2)CC1,2.9% (inactive)
7,O=C1NC(=S)N(c2ccccc2F)C(=O)/C1=C/c1ccc(Sc2ccccc2)o1,7.1% (inactive)
8,CCCC1=NN2C(=N)/C(=C/c3cc(OC)ccc3OC)C(=O)N=C2S1,1.4% (inactive)
9,O=C(NCCNc1ccc([N+](=O)[O-])cc1Cl)c1ccccc1Cl,1.6% (inactive)
10,Cc1ccc(-c2nnc(NC(=O)Nc3ccc(Cl)c(Cl)c3)s2)cc1,-1.5% (inactive)
11,O=C1c2ccccc2C(=O)c2c1c(-c1ccccc1)nn2-c1ccccc1,1.2% (inactive)
12,N/C(=N\OC(=O)c1ccccc1I)c1cccnc1,-4% (inactive)
13,CCc1ccc(O)c(N=Cc2cc(Br)cc(Br)c2O)c1,1.5% (inactive)
14,Cc1nc(SCC(=O)Nc2ccc(F)cc2)c2oc3ccccc3c2n1,-2.1% (inactive)
15,Cc1ccc(OCCOc2ccc(C=O)cc2)cc1C,1.6% (inactive)
16,CC(=O)CC(=O)Nc1ccc(C)c(Cl)c1,-2.2% (inactive)
17,COc1ccc(NC(=O)/C(=C\c2ccco2)NC(=O)c2ccco2)cc1,4.4% (inactive)
18,O=C1c2cccnc2-c2ncccc21,6.6% (inactive)
19,Cc1cccc(N2CCN(C(=O)c3ccc(Cl)c(Cl)c3)CC2)c1C,3.8% (inactive)
20,O=C(c1ccc(N2CCN(C(=O)c3ccccc3Br)CC2)cc1)c1cccc(F)c1,52.2% (active)
21,O=C(Cn1c(NCCCO)nc2ccccc21)c1ccco1,-11.1% (inactive)

row,SMILES,inhibition
1,CCOc1ccccc1NC(=O)C1C2C=CC(O2)C1C(=O)O (stereo unspecified),-14.3% (inactive)
2,COc1ccc(Br)c(C=Nc2cccc3nsnc23)c1O,14.8% (inactive)
3,Cc1cc(=O)n2[nH]c(C)c(-c3ccccc3)c2n1,72.9% (active) and -3.2% (inactive)
4,COc1c(Cl)cc(C(=O)Nc2ccc(N3CCOCC3)cc2)cc1Cl,3.1% (inactive)
5,CCn1c(N)nc2c1c(=O)n(C)c(=O)n2C,-1.5% (inactive)
6,O=C1NC(=S)S/C1=C/c1ccccc1OS(=O)(=O)c1ccccc1[N+](=O)[O-],1.4% (inactive)
7,Oc1cccc(C=Nc2ccc(Cl)c(Cl)c2)c1,-1.5% (inactive)
8,COc1ccc(CN2C(=O)C(O)(CC(=O)c3c(C)n[nH]c3C)c3ccccc32)cc1OC (stereo unspecified),-1.9% (inactive)
9,N#Cc1c(N)nc2c(c1-c1ccc3c(c1)OCO3)CCCCC2,-0.9% (inactive)
10,CC(=O)c1ccc(N2C(=O)c3c(Cl)c(Cl)c(Cl)c(Cl)c3C2=O)cc1,1.4% (inactive)
11,CCOCCOC(=O)c1ccc(NC(=O)/C=C/c2ccc(OC)c(Br)c2)cc1,2.5% (inactive)
12,COc1ccc(Cl)cc1C(=O)Nc1nc2ccc(S(C)(=O)=O)cc2s1,3.8% (inactive)
13,O=C(O)c1cccc2c1NC(c1ccc([N+](=O)[O-])cc1)C1CC=CC21 (stereo unspecified),71.1% (active)
14,Cc1cc([N+](=O)[O-])cc2c1NC(=O)C2=O,79.8% (active)
15,O=C1c2ccc(-c3nc4ccccc4c(=O)o3)cc2C(=O)N1c1ccc(I)cc1,-0.1% (inactive)
16,COC(=O)c1c(-c2ccccc2)csc1NC(=O)CCCC(=O)O,3.6% (inactive)
17,CC(C)N(Cc1nc(-c2ccccc2)no1)C(=O)Cc1ccccc1,-1.5% (inactive)
18,Cc1cccc(C=Nc2ccccc2O)c1O,-0.6% (inactive)
19,COc1cc(/C=N/NC(=O)Cc2nnc(N)s2)ccc1OCc1ccc(Cl)cc1Cl,0.3% (inactive)
